SENP7 block – SENP7 protease inhibitors, primary screen, biochemical, luminescence, uHTS | inhibition, % at 5 µM | recombinant SENP7, Z-RLRGG-aminoluciferin luminescence, 40 min | Sentrin-specific protease 7 (Homo sapiens), Q9BQF6 | 330,000 compounds, 1.5% hits | AID 434973, 2010;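 active = inhibition above about 50% at the single test dose, limit read from the data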
Target sequence (Q9BQF6 706-1050 limits assumed): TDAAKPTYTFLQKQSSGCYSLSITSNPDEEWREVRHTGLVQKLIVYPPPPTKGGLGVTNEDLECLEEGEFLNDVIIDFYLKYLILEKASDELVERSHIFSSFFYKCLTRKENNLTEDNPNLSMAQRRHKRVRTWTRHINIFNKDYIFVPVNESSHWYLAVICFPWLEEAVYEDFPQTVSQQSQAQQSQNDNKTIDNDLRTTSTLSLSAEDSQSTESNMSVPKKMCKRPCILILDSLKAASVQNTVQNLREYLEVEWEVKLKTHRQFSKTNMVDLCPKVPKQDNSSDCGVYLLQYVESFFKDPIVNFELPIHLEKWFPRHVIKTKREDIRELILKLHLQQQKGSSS
SENP6 block – SENP6 protease inhibitors, primary screen, biochemical, luminescence, uHTS | Sentrin-specific protease 6 (Homo sapiens), Q9GZR1 | Recombinant SENP6 catalytic domain, aminoluciferin luminescence | inhibition, % at 10 µM | 330,000 compounds, 1.8% hits;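 active = inhibition above about 50% at the single tested dose, limit read from the data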
Platelet DG rel – inhibitors of platelet dense granule secretion, primary screen, cell-based, MLPCN, human platelets; AID 1663, 2009; inhibition, %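 (compounds screened at 7.5 µM in platelet-rich plasma)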; 300,000 compounds, 0.22% hits; human platelet-rich plasma, SFLLRN dense granule ATP release, luminescence;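 active = mean replicate score, as percent of positive control, at or above 50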
SENP8 block-1 – human SENP8 protease inhibitors, primary screen, biochemical, fluorescence, Nedd8 protein substrate, uHTS | Sentrin-specific protease 8 (Homo sapiens), Q96LD8 | recombinant SENP8 | inhibition, % at 20 µM | 360,000 compounds, 0.64% hits | AID 602440, 2012; in the data active = inhibition mostly above about 40%, no sharp cut-off; inactive = mostly below about 27%
SENP8 block-2 – SENP8 protease inhibitors, primary screen, biochemical, luminescence. Sentrin-specific protease 8 (Homo sapiens), Q96LD8. purified SENP8, Z-RLRGG-aminoluciferin cleavage. inhibition, % at 10 µM. 330,000 compounds, 1.2% hits. AID 2540, 2010; in the data active = inhibition above about 50%
SENP8 confirm – SENP8 protease inhibitors, retest, confirmation, biochemical, luminescence, single concentration; shares compounds with SENP7 block; Recombinant SENP8, Z-RLRGG-aminoluciferin luminescence, 60 min; inhibition, % at 12.5 µM; 6,200 compounds, 40% hits; AID 488912, 2010;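 active = mean inhibition across replicates above about 50%, limit read from the data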
SENP6 conf – SENP6 protease inhibitors, confirmation, biochemical, luminescence, single concentration; shares compounds with SENP7 block; recombinant SENP6, Z-RLRGG-aminoluciferin luminescence; inhibition, % at 12.5 µM; 6,200 compounds, 58% hits; AID 488915, 2010
SENP7 confirm – SENP7 protease inhibitors, retest, confirmation, biochemical, luminescence, single concentration | recombinant SENP7, Z-RLRGG-aminoluciferin luminescence, 40 min | AID 488917, 2010 | shares compounds with SENP7 block | 6,200 compounds, 69% hits | inhibition, % at 12.5 µM
Casp3 select – caspase-3 protease inhibitors, confirmation, selectivity assay for SENP inhibitor project, biochemical, single concentration; shares compounds with SENP7 block; purified caspase-3, Z-DEVD-aminoluciferin luminescence, 60 min; inhibition, % at 12.5 µM; 6,200 compounds, 60% hits; AID 488918, 2010;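 active = mean inhibition above about 50%, limit read from the data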
Target sequence (P42574 28-227 limits assumed): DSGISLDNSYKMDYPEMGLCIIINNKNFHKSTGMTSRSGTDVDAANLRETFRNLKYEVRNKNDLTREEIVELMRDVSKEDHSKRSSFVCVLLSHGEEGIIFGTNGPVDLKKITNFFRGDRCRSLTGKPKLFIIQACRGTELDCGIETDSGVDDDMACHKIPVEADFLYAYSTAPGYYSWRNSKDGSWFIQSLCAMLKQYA
Luc interf – interferes with luciferase luminescence in SENP counter-screen; shares compounds with SENP7 block; Pre-incubated SENP8/Z-RLRGG-aminoluciferin, luciferase luminescence interference; inhibition, % at 12.5 µM; 6,200 compounds, 39% hits; AID 488919;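 active = mean inhibition above about 50% when retested at one dose, limit read from the data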
Hits are given with their value; n = inactive; x = no result given. Sampled rows, rich in hits. Any-hit rate of the full collection: about 2.4%.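 Rule for the calls, unless noted: active = mean inhibition above about 50% in the one-dose retest (limit read from the data); inactive = the rest.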

SMILES	SENP7 block	SENP6 block	Platelet DG rel	SENP8 block-1	SENP8 block-2	SENP8 confirm	SENP6 conf	SENP7 confirm	Casp3 select	Luc interf
COc1cc2sc3cc(NCC[C@@H]4CCCN4C)ccc3c(=O)c2cc1OC	53	57	x	n	50	n	n	n	n	n
COc1ccccc1-n1c(=O)oc2ccc(Cl)cc2c1=O	n	53.0	x	n	n	52.8	50.2	55.4	n	n
O=[N+]([O-])c1ccc(N=NNc2ccccc2)cc1	n	59	n	n	n	n	n	75	n	n
CCc1ccc(NC(=O)c2cnn3ccccc23)cc1	95	91	n	n	89	93	94	101	93	94
CC(NS(=O)(=O)c1ccccc1Cl)C1CC2CCC1C2 (stereo not given)	n	n	n	n	n	x	x	x	x	x
COc1ccccc1C1Nc2cccc3cccc(c23)N1	n	60	n	n	n	n	n	n	n	n
CCOc1ccc(N=Cc2c(C)[nH]n(-c3nc4ccccc4[nH]3)c2=O)cc1	85	94	n	n	80	n	n	50	75	69
O=C(O)C1CCCN1c1ncccc1[N+](=O)[O-] (stereo not given)	n	n	n	n	n	x	x	x	x	x
O=C(Nc1cccc(-c2cnc3ccccc3n2)c1)c1ccco1	n	n	n	n	n	x	x	x	x	x
CC1(C)Cc2c(C#N)c(N)n(-c3ccccc3)c(=S)c2CO1	n	n	n	n	n	x	x	x	x	x
COC(=O)c1cc(/C=C/c2ccccc2)[nH]n1	n	52	n	n	n	n	n	82	64	n
Cc1cccc(NC(=O)Nc2ccc3c(c2)CCC3)c1	62.4	n	n	n	n	n	n	n	n	n
Cc1cc(-n2c(C)cc(C(=O)COc3ccc(F)c(F)c3)c2C)no1	n	63.8	x	n	n	60.3	59.1	81.2	n	n
CCOC(=O)c1sc(NC(=O)c2ccco2)nc1C	54	59	x	n	n	n	n	n	n	n
COC(=O)Nc1nnc(-c2ccncc2)s1	n	n	n	n	n	x	x	x	x	x
COCCn1c(SCc2cccc(F)c2)nc2cc(C(=O)OC)ccc2c1=O	n	n	n	n	n	x	x	x	x	x
COc1ccc(NC(=S)NC(NC(C)=O)C(Cl)(Cl)Cl)c([N+](=O)[O-])c1 (stereo not given)	n	n	n	n	n	x	x	x	x	x
CC(=O)N1CCN(S(=O)(=O)c2c(C)n(C)c(=O)n(C)c2=O)CC1	n	n	n	n	n	x	x	x	x	x
CN(CC(=O)Nc1ccccc1Cl)C(=O)COC(=O)C1CC1	n	n	n	n	n	x	x	x	x	x
Cc1ccc2oc(-c3ccccc3)nc2c1	93.3	95.0	n	n	88.1	n	74.9	100.2	n	n
COc1ccc(N(C)C(=O)Nc2ccc3nsnc3c2)cc1	x	x	n	n	x	x	x	x	x	x
COc1ccc2c(C)cc(=O)oc2c1	x	x	x	n	x	x	x	x	x	x
O=C(Cn1cc(C(F)(F)F)cc(Cl)c1=O)NC1CCS(=O)(=O)C1 (stereo not given)	n	n	x	n	n	x	x	x	x	x
Cc1nc(-c2cccc(Br)c2)ccc1C(=O)O	58	n	n	n	n	55	51	81	88	65
Cc1ccc(NC2=C(N3CCOCC3)C(=O)c3ccccc3C2=O)cc1	n	80	n	71	68	72	83	72	88	n
SMILES	SENP7 block	SENP6 block	Platelet DG rel	SENP8 block-1	SENP8 block-2	SENP8 confirm	SENP6 conf	SENP7 confirm	Casp3 select	Luc interf
CCOC(=O)C1CCN(C(=O)/C=C/c2ccc3c(c2)OCO3)CC1	n	n	n	n	n	x	x	x	x	x
CN=C1S/C(=C\c2cccc(Cl)c2Cl)C(=O)N1C	n	77	n	x	67	n	n	n	n	n
CC(=O)c1sc(NC(=O)c2ccccc2F)nc1C	87	83	n	n	83	86	84	97	93	85
CCOC(=O)c1ccc(N=C2SC(C(=O)Nc3ccc(C(=O)O)cc3)CC(=O)N2Cc2cccs2)cc1 (stereo not given)	n	n	n	n	n	x	x	x	x	x
CC12CCC3c4ccccc4CCC3(CO1)C2 (stereo not given)	x	x	x	n	x	x	x	x	x	x
O=C(COC(=O)c1ccco1)NC1CCCC1	n	n	n	n	n	x	x	x	x	x
c1ccc2c(c1)Cc1cc3ccccc3nc1-2	95	98	n	n	92	n	95	100	92	n
CSc1cccc(NC(=O)C(=O)NCc2ccccc2)c1	n	n	n	n	n	x	x	x	x	x
CCOC(=O)Cc1ccc(Nc2nc(NCc3ccccc3)nc3ccsc23)cc1	x	x	x	n	x	x	x	x	x	x
COc1ccccc1NC(=S)NNC(=O)c1ccc(Cl)cc1Cl	54	72	n	n	n	n	n	n	n	n

Screening data from PubChem BioAssay.
